High-throughput results: PubChem BioAssay, National Center for Advancing Translational Sciences (NCATS)
Hits are enriched below; roughly 2.1% of the tested compounds scored in any of these assays.
TDP-43 yeast inh: TDP-43 toxicity inhibition in yeast; 410,000 tested, 1.8% active; TDP-43 expressing yeast growth rescue, BacTiter-Glo, 24 h; AID 652104; Potency, µM (series often up to 46.1 µM), for the others: at the highest dose growth rescue (activation), hits mostly activators; also: % of control where 0% means no effect; nearly all actives have a fitted effect of over 50% in size
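Yeast expressing TDP-43 (pregrown in raffinose, seeded at OD600=0.02 in galactose medium) exposed to compounds 24 hr at 30 deg C. Growth read by BacTiter-Glo luminescence; rescue of toxicity appears as increased signal.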
FUS suppressor: FUS proteinopathy suppression in yeast. S. cerevisiae FUS-expressing, growth rescue, OD600, 24 h. Potency, µM (highest dose often 76.6 µM), actives largely listed as activators. 390,000 tested, 0.24% active. AID 1347120;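 also: plate controls were DMSO vehicle for no effect and reference control for full effect; nearly all actives have a fitted effect of over 55% in size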
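Restored growth of FUS-toxic S. cerevisiae, read as 600 nm absorbance after 24 h at 30C in galactose medium (starting OD 0.005). Controls CP55940 and DMSO.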
Abeta rescue: A-beta toxicity reversal in yeast; yeast expressing A-beta42, growth rescue, OD600, 48 h; response scale: 0% DMSO, 100% iron-clioquinol control; Potency, µM (top dose mostly 46.1 µM), actives largely listed as activators; 410,000 tested, 0.063% active; also: nearly all actives have a fitted effect of over 55% in size
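Yeast growth medium received pinned compounds, then yeast cells expressing toxic A-beta were added; plates incubated at 30 C for 48 hr. Growth read as absorbance at 600 nm, normalized to DMSO and equimolar FeCl3 plus clioquinol controls.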
aSyn yeast inh: inhibitors of alpha-synuclein toxicity in yeast; Yeast expressing alpha-synuclein, growth rescue, BacTiter-Glo, 24 h; Potency, µM (series often up to 46.1 µM), for inactives: at the top dose growth rescue (activation), most hits filed as activators; 370,000 tested, 0.14% active; AID 652106; also: % of control where 0% means no effect; nearly all actives have a fitted effect of over 65% in size
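Readout is rescue of growth in alpha-synuclein-expressing yeast, so inhibitors of toxicity appear as activators. Growth after 24 hr at 30 deg C in galactose medium is quantified by luminescence.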
Starred values were filed as active, the others as inactive; i = inactive; ? = inconclusive; . = no result shown; [ ] = remark or other dose. Calls follow the shape of the dose curve; as a rule, active = well fitted curve in the direction sought with a large enough effect; inconclusive = small, poorly fitted or top-dose-only effect, or another doubt; inactive = no such curve, though single readings can be large; an effect the other way counts as inactive or inconclusive. Potency is read from the fitted curve at half-maximal effect.

SMILES	TDP-43 yeast inh	FUS suppressor	Abeta rescue	aSyn yeast inh
Cc1ccccc1-c1cc(C(=O)Nc2sc(C)c(C)c2C(N)=O)c2ccccc2n1	22.4µM*	i	i	-18.2%
COC(=O)[C@]12C[C@H](CC(=O)NCc3ccccc3)C(=O)N(Cc3ccc(Cl)cc3Cl)C1=C[C@H](C(C)C)O[C@@H]2C1CC1	.	i	.	.
Cc1ccc(C(=O)c2cc3c(cc2[N+](=O)[O-])OCCO3)cc1	12.6µM*	i	i	-7.1%
O=C(NC(=S)NC1CCCC1)c1ccccc1	?	i	?	-2.3%
COc1ccc(N2CCN(C(=S)NC(=O)c3cccs3)CC2)c([N+](=O)[O-])c1	22.4µM*	i	?	8.8%
COC(=O)c1ccccc1NC(=O)CCc1ccccc1	10µM*	i	i	-3.2%
Cc1ccc2c(c1)-c1c(cnn1CC(=O)N1CCN(c3cc(C)ccc3C)CC1)CO2	35.5µM*	i	i	.
Cc1ccc(SCc2nc(-c3ccncc3)no2)cc1	15.8µM*	i	i	5.9%
N#CCSc1ncnc2ccccc12	8.9%	i	i	-2.7%
O=[N+]([O-])c1ccc(Oc2cccc(C(F)(F)F)c2)nc1	23.5%	i	i	-8.2%
Clc1ccccc1-c1nc(-c2ccccc2)n[nH]1	12.6µM*	i	i	-1.8%
Cc1ccc(C)c(NC(=O)c2cnc(N3CCCC3)nc2C)c1	14.1µM*	i	i	.
Cc1ccc(/C=C/C(=O)O)cc1S(=O)(=O)Nc1ccc2c(c1)OCO2	0.3%	i	i	1.8%
CCN(CC)c1ncnc2c1ncn2[C@H]1CN(Cc2ccc(-c3ccccc3)cc2)C[C@@H](CO)O1	2.0%	28.2µM*	i	?
COc1cccc(-c2noc(-c3cccnc3)n2)c1	18.9%	i	i	-7.4%
COc1ccc(NC(=O)c2cnn(-c3ccc(F)cc3F)c2C2CCN(C(=O)OC(C)(C)C)CC2)cc1Cl	16.4%	12.6µM*	i	.
O=C(C1CCC(Cn2c(=O)c3sccc3n(Cc3ccccc3)c2=O)CC1)N1CCCCC1 (stereo unspecified)	-15.8%	i	i	.
Cc1cccc(C(=O)NNC(=O)c2ccc(NS(=O)(=O)c3cccs3)cc2)c1C	-6.4%	i	i	-3.1%[1.84 µM]
CCN1C(=O)[C@H]2[C@@H](c3ccc(-c4ccccc4)cc3)N3CCC[C@@]3(C(=O)OC)[C@H]2C1=O	35.5µM*	?	?	1.1%
COc1cccc(OC)c1C1=CC(=O)C[C@H](c2ccc3c(c2)OCO3)C1	?	i	i	-5.8%
CCOC(=O)CN1C(=O)N2C[C@H]3CON(C)[C@H]3C[C@H]2c2ccccc21	17.7%	i	i	12.1%
COC(=O)c1c(-c2ccc(Br)cc2)noc1N	20µM*	i	i	-2.7%
COc1ccc(N2C(=O)N3[C@H](c4ccc(Br)cc4)[C@@H]4C(=O)N(C(C)(C)C)C(=O)[C@@H]4[C@]3(Cc3ccccc3)C2=O)cc1	2.3%	12.6µM*	i	-4.5%
CCC(C(=O)Nc1cccc(Cl)c1C)n1nc(C)c2sc3ccccc3c2c1=O (stereo unspecified)	?	i	i	.
Cc1cccc(C)c1NC(=S)N(Cc1ccccc1)Cc1cccs1	35.5µM*	i	i	23.3%
SMILES	TDP-43 yeast inh	FUS suppressor	Abeta rescue	aSyn yeast inh
CCCOC(=O)c1c(N)sc(C(=O)OCC)c1C	7.94µM*	i	i	3.6%
CN(C)CCOC1c2ccccc2CCc2ccc3ccccc3c21 (stereo unspecified)	15.8µM*	i	i	?
COCCCNC(=O)CC1C[C@H](C(=O)N2CCCCC2)[C@@]2(C)c3[nH]c4ccccc4c3CCN2C1=O (stereo partly specified)	5.6%	i	i	-2.4%
CCN(CCCNC(=O)c1cc2cc3cc(C)ccc3nc2s1)c1cccc(C)c1	0.0%	31.6µM*	i	.
COc1ccc(C(=O)NC(=S)NNC(=O)Cc2cccs2)cc1	10µM*	i	8.91µM*	10µM*
COC(=O)c1ccc(COc2nc(C)cc(C)c2C#N)o1	-4.6%	i	i	4.8%
CC1(C)CCC[C@@]2(C)CC=C(C(=O)O)[C@@H]3C[C@]312	11.2µM*	i	i	?
O=S(=O)(c1ccccc1Br)N1CCN(c2ncccn2)CC1	12.6µM*	i	i	?
COc1ccc([C@H]2CC(=O)C=C(c3ccc4ccccc4c3)C2)cc1OC	15.8µM*	i	i	10.4%
COc1ccc(C(=O)NC(=S)NNC(=O)c2ccc(C)cc2)cc1	0.0%	i	?	23.7%
COc1ccc(C(C)(O)c2nc(-c3ccc(F)c(Cl)c3)cs2)cc1 (stereo unspecified)	17.8µM*	i	?	-11.5%
O=C(Nc1ccc(F)cc1)c1cccnc1NCCc1ccccc1	12.6µM*	i	i	-9.6%
O=C(c1ccc(-c2ccc([N+](=O)[O-])cc2)o1)N1CCCC(C(F)(F)F)C1 (stereo unspecified)	35.5µM*	?	i	-8.6%
COc1ccccc1-c1csc(C(O)c2ccccc2)n1 (stereo unspecified)	?	i	i	?
CCN(CC)C(=O)c1ccc2c(c1)N(Cc1c(F)cccc1Cl)C(=O)c1ccccc1S2	22.4µM*	?	i	.
CC(C)OCCCNC(=O)C(=O)NCCCOC(C)C	17.0%	i	i	-2.4%
COc1ccc(Nc2ncnc3sc4c(c23)CCCC4)cc1	20µM*	i	i	-6.9%
O=C(COc1ccccc1)Nc1ccc2nc(SCC(=O)N3CCCC3)sc2c1	31.6µM*	i	i	.
O=C(CNc1ccc(Br)cc1)c1ccc(O)cc1	10µM*	i	i	-26.6%
CC(C)=C1SC(N2CCOCC2)=NC1=O	-3.0%	i	i	-1.1%
CCNc1nc(Sc2ccc(C)cc2)cc(C(F)(F)F)n1	?	i	?	-29.7%
COc1ccc(C=C(C(C)=O)C(=O)c2ccccc2)cc1	20µM*	i	i	?
O=C(Nc1ccccc1)Nc1cccn(Cc2c(F)cccc2Cl)c1=O	-9.5%	i	i	-0.7%
Cc1ccc(-c2cc(-c3nnc(SCC(=O)Nc4ccccc4-c4ccccc4)n3N)[nH]n2)cc1	.	17.8µM*	.	.
COc1ccccc1NC(=O)c1c(C)cc(C)nc1SCC(=O)Nc1ccc(C)cc1	17.8µM*	?	i	.
SMILES	TDP-43 yeast inh	FUS suppressor	Abeta rescue	aSyn yeast inh
C=CCNC(=S)NN=C1CCCCCCC1	-3.0%	i	8.91µM*	-8.1%
O=C1CC(N2CCSCC2)C(=O)N1c1cccc(Br)c1 (stereo unspecified)	5.1%	i	i	-77.2%
O=C(COC(=O)/C=C/c1ccc([N+](=O)[O-])cc1)NCc1ccco1	1.9%	i	i	-1.9%
CC(Oc1ccccc1)C(=O)Nc1nc(-c2ccncc2)cs1 (stereo unspecified)	10.7%	i	i	-4.0%
CCn1c2ccccc2c(=O)c2ccccc21	12.6µM*	i	i	8.9%
CC1CC(C)CN(CCC(=O)Nc2ccc(Br)cc2)C1 (stereo unspecified)	4.3%	i	i	5.1%
CC(=O)Nc1ccc(Nc2ncnc3sc4c(c23)CCCC4)cc1	?	i	i	5.8%
CN(Cc1ccco1)S(=O)(=O)c1ccc(CN2C(=O)c3cccnc3C2=O)s1	17.8µM*	i	i	?
C=CCn1nc2ccccc2c1OCCO	4.4%	i	i	-3.0%
